HT1080 IDH1KD tx: kills HT-1080 cells with IDH1 knockdown. Potency, µM (top dose mostly 46.1 µM), without a hit: at the highest dose activity, negative = toxicity, usual class: cytotoxic. HT-1080 IDH1 knockdown viability, ATP luminescence, 48 h. 360,000 tested, 2% active;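 further: potency means the concentration at half of the fitted maximal effect; 0% = DMSO wells and -100% = cell-free medium wells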
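Using the IDH1-knockdown HT-1080 line run in the same batch and compound series as the NT line, viability after 48 h at 37 °C was determined by CellTiter-Glo luminescence and expressed as % activity.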
TDP1 cell CPT: growth inhibition of DT40 Tdp1-/-;hTDP1 cells with camptothecin (screen for TDP1 inhibitors); 420,000 tested, 12% active; chicken DT40 Tdp1-/-;hTDP1 cells + 20 nM CPT, ATP luminescence, 48 h; Potency, µM (doses to about 46.2 µM), for inactives: at the top dose activity change, negative = growth inhibition, most hits filed as inhibitors; AID 686979; further: potency means the concentration at half of the fitted maximal effect; nearly all actives have a fitted effect of over 55% in size
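Chicken DT40 Tdp1-/- cells complemented with human TDP1, 400 cells/well, exposed to compounds plus 20 nM camptothecin for at least 48 h at 37 C; viability read as ATP content by CellTiter-Glo luminescence.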
IL1B secr inh: inhibitors of inflammasome signaling (IL-1 beta secretion); 360,000 tested, 4.7% active; activity change, % at 57.5 µM; THP-1 LPS/ATP IL-1B secretion, AlphaLISA, 16 h; hits give low values; in the data active means activity change below about -50%; inconclusive means mostly about -30% to -49%
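Secreted IL-1B measured by AlphaLISA bead assay after 16 h compound exposure of THP-1 cells; compounds (final up to 57.5 uM) added 1 h before LPS (250 ng/mL) and ATP (1.25 mM) stimulation; lower signal means less secretion.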
TDP1 cell noCPT: qHTS for Inhibitors of human tyrosyl-DNA phosphodiesterase 1 (TDP1): qHTS in cells in absence of CPT | DT40 Tdp1-/- hTDP1 cells, no CPT, ATP luminescence, 48 h | Potency, µM (series often up to 46.2 µM), for inactives: at the highest dose activity change, negative = growth inhibition, hits mostly inhibitors | 420,000 tested, 15% active | AID 686978, 2013; further: potency means the concentration at half of the fitted maximal effect; nearly all actives have a fitted effect of over 55% in size
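Chicken DT40 Tdp1-/- cells stably complemented with human TDP1 were seeded at 400 cells/well with DMSO in place of 20 nM camptothecin. After compound pinning, cells grew at least 48 hr at 37 °C; viability read by CellTiter-Glo luminescence.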
HT1080NT lethal: kills 2HG-producing HT-1080-NT fibrosarcoma cells | HT-1080-NT fibrosarcoma viability, CellTiter-Glo ATP luminescence, 48 h | Potency, µM (highest dose often 46.1 µM), for inactives: at the highest dose activity, negative = less viability, usual class: cytotoxic | 360,000 tested, 1.6% active | AID 686970;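 further: NT is the 2HG producing partner of a matched IDH1 knockdown line; potency means the concentration at half of the fitted maximal effect; 0% = DMSO-treated cells and -100% = media-only wells without cells; nearly all actives have a fitted effect of over 55% in size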
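Fibrosarcoma NT cells, 750 per well in 5% FBS RPMI, were exposed to compound for 48 hours. Viability: CellTiter-Glo luminescence.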
Numbers without * were called inactive; ? = inconclusive; . = no result given. In the library only some 19% were active in any assay of this set; here they are far more common. Unless noted, the call rests on the fitted dose curve; in most records, active means well fitted curve in the direction sought with a large enough effect; inconclusive means small, poorly fitted or top-dose-only effect, or another doubt; inactive means no such curve, though single readings can be large; an effect the other way counts as inactive or inconclusive. Unless noted, on the % scale 0 is the no-effect control and ±100 the full control effect.

SMILES	HT1080 IDH1KD tx	TDP1 cell CPT	IL1B secr inh	TDP1 cell noCPT	HT1080NT lethal
Cc1cc2oc(=O)cc(COC(=O)c3n[nH]c4ccccc34)c2cc1C	0%	?	-22	?	4%
CCOc1ccc2c(c1)n([O-])c1c([n+]2=O)CCCC1	10%	13µM*	10	?	2%
CCN(CC)S(=O)(=O)c1ccc(O)c(NC(=O)c2cc(-c3cc(OC)c(OC)c(OC)c3)nc3ccccc23)c1	?	?	-22	21µM*	?
CCCCCCCCN1C(=O)[C@H](CC(=O)N2CCN(C(=O)C3CC3)CC2)C[C@@]2(C(=O)OC)CCCCC=C12	?	?	-51*	16µM*	?
COc1ccc(Br)cc1/C=C/C(=O)c1ccc(NC(C)=O)cc1	?	5.8µM*	-99*	4.1µM*	?
COc1ccccc1N(CC(=O)Nc1cc(C)on1)S(=O)(=O)c1ccc(Cl)cc1	-6%	18µM*	-13	18µM*	-16%
CCOc1ccc(S(=O)(=O)NCCc2csc3nc(-c4ccc(F)cc4)nn23)cc1	.	12µM*	.	6.5µM*	.
Cn1c2ccccc2c(=O)c2c(=O)n(-c3ccc(F)cc3)c(C3CCCCC3)nc21	-2%	?	85	31%	20%
Cc1cc(Cl)cc(C)c1OCCOCCNCc1ccccc1	-28%	23µM*	?	?	?
O=c1oc2ccccc2c(NC(c2ccccc2)c2ccccc2)c1[N+](=O)[O-]	-26%	?	-5	?	-4%
Cc1c(C(=O)N(CCO)Cc2ccccc2)oc2c(F)cccc12	2%	?	15	-8%	-5%
Cc1cccc(NC(=O)CSc2cn(CC(=O)N3CCCC3)c3ccccc23)c1C	.	-27%	.	?	.
O=C(NC1CCCc2c1cnn2-c1ccccc1F)c1ccccn1 (configuration not stated)	-2%	?	0	?	-17%
CCCN1CCC(C(=O)NC(c2ccc(Cl)cc2)c2ccsc2)CC1 (configuration not stated)	?	?	?	2.9µM*	?
CCCN1C(=O)c2ccccc2CC1(C)C(=O)NC1CCCCC1 (configuration not stated)	.	-23%	.	-24%	.
CC(=O)c1c(C)n(-c2cccc(Cl)c2)c2ccc(O)cc12	-10%	?	-10	0.52µM*	-17%
CN(C(=O)CN1C(=O)C2C3CC(C(Br)C3Br)C2C1=O)C1CCCCC1 (configuration not stated)	-22%	5%	34	-26%	-10%
O=C(NCCc1ccccc1)C1CCC(Cn2c(=O)c3ccccc3n(Cc3cccc(F)c3)c2=O)CC1 (configuration not stated)	6%	?	16	?	7%
CC(C)COC(=O)Nc1nnc(SCCOc2ccccc2)s1	-1%	-11%	-3	-9%	2%
COc1ccc(C(CNC(=O)Cc2cccs2)N(C)C)cc1 (configuration not stated)	-8%	-2%	29	1%	-8%
O=C(Nc1cccc(OC(F)(F)F)c1)C1Cc2c(-c3cccc(F)c3)ccnc2O1 (configuration not stated)	?	?	-89*	?	?
CCOC(=O)c1nc(Nc2cc(C)cc(C)c2)c2ccccc2n1	-13%	18µM*	0	21µM*	-11%
Cc1ccc(-c2nnc(SCC(=O)N/N=C/c3ccc(C)s3)n2-c2ccc(C)cc2)cc1	-25%	?	-25	29µM*	-27%
COc1ccc2nc(NC(=O)CN(C)S(=O)(=O)c3cccs3)sc2c1	-8%	?	-24	-28%	-14%
COc1ccc(CCNC(=O)C2CC(c3ccc([N+](=O)[O-])cc3)=NO2)cc1 (configuration not stated)	9%	6.5µM*	21	?	14%
SMILES	HT1080 IDH1KD tx	TDP1 cell CPT	IL1B secr inh	TDP1 cell noCPT	HT1080NT lethal
CC(=O)N1CCN(C2=NC(=O)/C(=C/c3ccc(OS(=O)(=O)c4ccccc4)cc3)S2)CC1	-2%	21µM*	0	?	-6%
N#C/C(=C\c1ccccc1)C(=O)NNS(=O)(=O)c1ccc(Br)cc1	1%	-25%	-16	3%	-1%
Cc1cc(C)cc(NC(=O)N2CCC(CN3CCc4ccccc4C3)CC2)c1	.	?	.	13µM*	.
COCc1cc(C)nc(N/N=C/c2ccc(Cl)c(Cl)c2)c1C#N	5%	2%	-1	13%	8%
COc1ccc(/C=C/C(=O)Nc2c(C(=O)O)[nH]c3ccccc23)cc1OC	-3%	21µM*	34	?	-1%
Cc1nn(C)c(Oc2cccc(Cl)c2)c1C#N	-3%	?	-10	23µM*	0%
Cc1cc(C(=O)OCC(=O)c2ccc(Cl)c([N+](=O)[O-])c2)c2cccc(C)c2n1	1%	?	0	?	0%
Cc1cccc(C)c1Nc1c(-c2cccs2)nc2ncccn12	.	21µM*	.	?	.
CCc1ccc(S(=O)(=O)NCc2ccc3c(c2)CCN3C(=O)c2ccc(C)cc2)cc1	.	7.3µM*	.	8.2µM*	.
COc1ccccc1/C=C/C(=O)OCC(=O)NCCC1=CCCCC1	13%	-5%	8	-9%	7%
CNc1ccnc(-c2cccc(NS(C)(=O)=O)c2)n1	.	20%	.	12%	.
CCOc1ccc(NC(=O)CC2C(=O)N(c3ccc(C)cc3)C(=O)N2C2CCCCC2)cc1 (configuration not stated)	.	18µM*	.	?	.
CN(c1ccc(Cl)cc1)S(=O)(=O)c1nnc(NC(=O)C(C)(C)C)s1	10%	-18%	-5	2%	2%
O=C(/C=C/c1cn(CC(O)CN2CCCCCC2)c2ccccc12)c1ccccc1 (configuration not stated)	.	?	.	23µM*	.
O=C(NCc1cccc(F)c1)C1CCN(C(=O)c2sccc2-n2cccc2)CC1	2%	?	4	-25%	4%
CC(C)n1cnc2c(=S)nc[nH]c21	1%	-10%	7	-4%	-2%
CCc1nc2c(OCC(=O)c3ccc(F)cc3)cccn2c1N(C)C(=O)COc1ccccc1	2%	?	-15	21µM*	-19%
N#Cc1ccc(N=c2ssnc2Cl)cc1	?	5.2µM*	?	7.3µM*	?
O=C(CC1N=C2c3ccccc3N=C(SCC(=O)Nc3cccc(Cl)c3)N2C1=O)NCc1cccs1 (configuration not stated)	.	?	.	23µM*	.

Assay outcomes from PubChem.
